Reference: PubChem BioAssay (Tox21)
Records with an inconclusive call do not appear. Entries that show only a call come without a potency. More than one record can exist for a structure, and the calls need not agree. The source made the active and inactive calls. Unless noted, calls come from the whole dose curve; as a rule, active = well fitted curve in the direction sought with a large enough effect in the repeat runs; inconclusive = weak or mixed curves; inactive = no such curve, though single readings can be large; an effect the other way counts as inactive or inconclusive.

Tests used:
[1] = qHTS assay to identify small molecule agonists of the peroxisome proliferator-activated receptor delta (PPARd) signaling pathway - cell viability counter screen (AID 743211); note: nearly all actives have a fitted effect of over 55% in size; note: potency is the fitted concentration of half-maximal effect
Procedure, shortened: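 HEK293H PPARd-bla, 3000 cells/well; 5 h preincubation 37C/5% CO2; cpd in DMSO, 17 h 37C; B/G FRET substrate 2 h RT; CellTiter-Glo 30 min RT, luminescence.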

[2] = qHTS assay to identify small molecule agonists of the farnesoid-X-receptor (FXR) signaling pathway - cell viability counter screen (AID 743218); note: nearly all actives have a fitted effect of over 45% in size
Procedure, shortened: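 Parallel cytotoxicity test: compound-treated (16 h, 37 C) HEK 293T FXR-bla reporter cells were lysed with CellTiter-Glo and luminescence recorded.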

[3] = qHTS assay to identify small molecule antagonists of the farnesoid-X-receptor (FXR) signaling pathway - cell viability counter screen (AID 743221; active = well fitted cell-killing curve with a large enough effect in the repeat runs, not every such curve was filed as active; note: nearly all actives have a fitted effect of over 50% in size)
Procedure, shortened: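 Luminescence from CellTiter-Glo measures cytotoxicity in GeneBLAzer FXR-UAS-bla HEK 293T cells. Cells were exposed to compounds with 50 uM chenodeoxycholic acid (final) for 16 h at 37 C, in wells also used for the reporter readout.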

[4] = qHTS assay to identify small molecule agonists of the vitamin D receptor (VDR) signaling pathway - cell viability counter screen (AID 743224); note: nearly all actives have a fitted effect of over 50% in size; note: potency is the fitted concentration of half-maximal effect
Procedure, shortened: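 Plated VDR-bla cells (4 h, 37C) received compound, incubated 16 h, then LiveBLAzer substrate 2 h RT; CellTiter-Glo added afterwards, luminescence read at 30 min.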

[5] = qHTS assay to identify small molecule antagonists of the vitamin D receptor (VDR) signaling pathway - cell viability counter screen (AID 743225); note: nearly all actives have a fitted effect of over 50% in size
Procedure, shortened: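 Read-out: CellTiter-Glo luminescence measured 30 min after reagent addition at room temperature. Cells were VDR-bla HEK 293T exposed 16 h at 37C, 5% CO2, to compound with 3 nM final calcitriol agonist.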

[6] = qHTS assay to identify small molecule agonists of the NFkB signaling pathway (AID 1159509; active = well fitted curve in the direction sought with a large enough effect in the signal ratio in the repeat runs, not every such curve was filed as active; the % refers to the signal ratio; note: series mostly up to about 61 µM)
Procedure, shortened: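 NFkB-bla ME-180 cells with a beta-lactamase reporter under an NF-kB response element were plated overnight, treated with compounds in DMSO for 5 hr at 37 C, then loaded with FRET substrate for 1.5 hr at room temperature.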

[7] = qHTS assay to identify small molecule agonists of the endoplasmic reticulum stress response signaling pathway (AID 1159516; active = well fitted activation curve with a large enough effect in the signal ratio in the repeat runs, not every such curve was filed as active; the % refers to the signal ratio)
Procedure, shortened: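 An ESRE-bla HeLa cell assay: compounds were pin-transferred from DMSO onto overnight-plated cells and left 5 hr at 37 C. Substrate was then loaded for 2 hr at room temperature before reading fluorescence at 460 nm and 530 nm.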

[8] = qHTS assay to identify small molecule agonists of the endoplasmic reticulum stress response signaling pathway - cell viability counter screen (AID 1159517; calls by dose curve; note: nearly all actives have a fitted effect of over 50% in size; note: potency is the fitted concentration of half-maximal effect)
Procedure, shortened: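 Cells, HeLa ESRE-bla; density, 1,500/well; dosing, 5 hr at 37 C, 5% CO2; readout, CellTiter-Glo luminescence after 30 min RT.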

[9] = qHTS assay to identify small molecule antagonists of the retinoid-related orphan receptor gamma (ROR-gamma) signaling pathway - cell viability counter screen (AID 1159520); note: nearly all actives have a fitted effect of over 50% in size; note: potency is the fitted concentration of half-maximal effect
Procedure, shortened: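 Cytotoxicity was read from cellular ATP (CellTiter-Glo luminescence) after 16 hr at 37 C with 1 uM doxycycline induction. The inducer was added 2 hr after compound transfer to Tet-on ROR gamma CHO cells.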

[10] = molecular target: Nuclear receptor ROR-gamma (Homo sapiens) (UniProt P51449); test: qHTS assay to identify small molecule antagonists of the retinoid-related orphan receptor gamma (ROR-gamma) signaling pathway (AID 1159521; note: nearly all actives have a fitted effect of over 50% in size; note: potency is the fitted concentration of half-maximal effect)
Procedure, shortened: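 CHO Tet-on RORγ, RORE-luc reporter. Cpd 2 h pre-incubation, then dox hyclate 1 uM final, 16 h, 37 C/5% CO2. ONE-Glo luminescence; decrease = antagonist.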

[11] = qHTS assay to identify small molecule agonists of the AP-1 signaling pathway - cell viability counter screen (AID 1159525; calls by dose curve; note: nearly all actives have a fitted effect of over 55% in size; note: potency is the fitted concentration of half-maximal effect)
Procedure, shortened: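 Luminescent ATP readout (Cell Titer Glo, 30 min RT), normalised to DMSO and tetra n-octyl ammonium bromide controls. Cells were ME-180 AP-1-bla in 0.5% dialyzed FBS Opti-MEM, with a 5 h, 37 °C compound exposure.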

[12] = qHTS assay to identify small molecule agonists of the AP-1 signaling pathway (AID 1159526; calls by dose curve)
[13] = qHTS assay to identify small molecule antagonists of the peroxisome proliferator-activated receptor delta (PPARd) signaling pathway - cell viability counter screen (AID 743213); note: nearly all actives have a fitted effect of over 50% in size; note: potency is the fitted concentration of half-maximal effect
Procedure, shortened: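 Viability counter-screen, qHTS format: PPARd-bla HEK293H, L165041 300 nM final, 17 h compound exposure at 37 C, CellTiter-Glo luminescence after 30 min RT.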

[14] = molecular target: Peroxisome proliferator-activated receptor delta (Homo sapiens) (UniProt Q03181); test: qHTS assay to identify small molecule antagonists of the peroxisome proliferator-activated receptor delta (PPARd) signaling pathway (AID 743215; active = well fitted inhibition curve with a large enough effect in the signal ratio in the repeat runs, not every such curve was filed as active; the % refers to the signal ratio;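 note: cells stimulated with agonist L165041 at 300 nM final during compound exposure; series mostly up to about 62 µM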)
Procedure, shortened: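 HEK293H UAS-bla, PPARd; agonist L165041 300 nM final with cpd in DMSO; 37 C 17 h; FRET substrate, RT 2 h; fluorescence intensity.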

[15] = molecular target: Vitamin D3 receptor (Homo sapiens) (UniProt P11473); test: qHTS assay to identify small molecule agonists of the vitamin D receptor (VDR) signaling pathway (AID 743222; calls by dose curve)
Procedure, shortened: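 In VDR-bla cells, compound-induced beta-lactamase expression is quantified by FRET substrate fluorescence. Treatment lasts 16 h at 37C; substrate develops 2 h at room temperature.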

[16] = molecular target: Vitamin D3 receptor (Homo sapiens) (UniProt P11473); test: qHTS assay to identify small molecule antagonists of the vitamin D receptor (VDR) signaling pathway (AID 743223; active = well fitted inhibition curve with a large enough effect in the signal ratio in the repeat runs, not every such curve was filed as active; the % refers to the signal ratio)
Procedure, shortened: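 Antagonist mode uses 1alpha,25-dihydroxyvitamin D3 at 3 nM final as stimulus. VDR-bla cells receive compounds in DMSO, incubate 16 h at 37C, then a beta-lactamase FRET substrate for 2 h at room temperature before fluorescence measurement.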

[17] = molecular target: Bile acid receptor (Homo sapiens) (UniProt Q96RI1); test: qHTS assay to identify small molecule agonists of the farnesoid-X-receptor (FXR) signaling pathway (AID 743220; active = well fitted activation curve with a large enough effect in the signal ratio in the repeat runs, not every such curve was filed as active; the % refers to the signal ratio)
Procedure, shortened: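 Beta-lactamase reporter under UAS control in GeneBLAzer FXR HEK 293T cells (5000/well) measured with LiveBLAzer FRET substrate after 2 h at room temperature. Compound exposure lasted 16 h at 37C.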

[18] = molecular target: Peroxisome proliferator-activated receptor delta (Homo sapiens) (UniProt Q03181); test: qHTS assay to identify small molecule agonists of the peroxisome proliferator-activated receptor delta (PPARd) signaling pathway (AID 743212; calls by dose curve; note: potency is the fitted concentration of half-maximal effect)
Procedure, shortened: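 HEK293H UAS-bla reporter cells, human PPARd system; compounds delivered in DMSO after 5 h plating, then at 37 C. Beta-lactamase FRET read, 2 h RT substrate step.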

[19] = molecular target: Bile acid receptor (Homo sapiens) (UniProt Q96RI1); test: qHTS assay to identify small molecule antagonists of the farnesoid-X-receptor (FXR) signaling pathway (AID 743217; active = well fitted inhibition curve with a large enough effect in the signal ratio in the repeat runs, not every such curve was filed as active; the % refers to the signal ratio)
Procedure, shortened: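 GeneBLAzer FXR-UAS-bla HEK 293T, CDCA-stimulated (50 uM final). Compound treatment 16 h, 37 °C. Detection: beta-lactamase cleavage of B/G FRET substrate, fluorescence.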

Vitamin D3 receptor (Homo sapiens), sequence (P11473 whole entry, looked up): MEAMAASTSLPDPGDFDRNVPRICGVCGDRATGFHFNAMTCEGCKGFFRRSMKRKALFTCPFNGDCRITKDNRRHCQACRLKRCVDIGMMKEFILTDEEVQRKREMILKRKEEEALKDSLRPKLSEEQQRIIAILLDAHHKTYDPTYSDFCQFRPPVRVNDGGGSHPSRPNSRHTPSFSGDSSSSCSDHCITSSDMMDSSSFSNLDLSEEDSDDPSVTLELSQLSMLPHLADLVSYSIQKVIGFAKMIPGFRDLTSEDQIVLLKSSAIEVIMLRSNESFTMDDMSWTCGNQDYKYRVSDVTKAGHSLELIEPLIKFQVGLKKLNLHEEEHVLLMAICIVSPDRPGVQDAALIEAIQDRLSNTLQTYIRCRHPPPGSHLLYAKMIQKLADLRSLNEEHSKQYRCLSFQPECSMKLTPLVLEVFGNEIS
Bile acid receptor (Homo sapiens), sequence (Q96RI1 whole entry, looked up): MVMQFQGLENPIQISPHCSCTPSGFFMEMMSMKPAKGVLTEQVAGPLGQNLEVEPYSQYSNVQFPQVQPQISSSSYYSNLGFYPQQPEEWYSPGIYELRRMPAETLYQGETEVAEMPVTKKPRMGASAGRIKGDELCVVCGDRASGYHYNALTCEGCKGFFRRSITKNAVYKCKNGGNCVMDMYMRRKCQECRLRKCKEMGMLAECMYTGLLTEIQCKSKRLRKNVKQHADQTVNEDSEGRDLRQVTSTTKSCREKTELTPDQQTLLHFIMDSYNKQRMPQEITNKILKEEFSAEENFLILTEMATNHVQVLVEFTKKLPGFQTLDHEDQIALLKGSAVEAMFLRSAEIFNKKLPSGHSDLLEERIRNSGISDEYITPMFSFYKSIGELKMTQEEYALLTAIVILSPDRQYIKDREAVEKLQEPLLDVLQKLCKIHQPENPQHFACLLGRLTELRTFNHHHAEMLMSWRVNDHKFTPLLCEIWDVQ
Peroxisome proliferator-activated receptor delta (Homo sapiens), sequence (Q03181 whole entry, looked up): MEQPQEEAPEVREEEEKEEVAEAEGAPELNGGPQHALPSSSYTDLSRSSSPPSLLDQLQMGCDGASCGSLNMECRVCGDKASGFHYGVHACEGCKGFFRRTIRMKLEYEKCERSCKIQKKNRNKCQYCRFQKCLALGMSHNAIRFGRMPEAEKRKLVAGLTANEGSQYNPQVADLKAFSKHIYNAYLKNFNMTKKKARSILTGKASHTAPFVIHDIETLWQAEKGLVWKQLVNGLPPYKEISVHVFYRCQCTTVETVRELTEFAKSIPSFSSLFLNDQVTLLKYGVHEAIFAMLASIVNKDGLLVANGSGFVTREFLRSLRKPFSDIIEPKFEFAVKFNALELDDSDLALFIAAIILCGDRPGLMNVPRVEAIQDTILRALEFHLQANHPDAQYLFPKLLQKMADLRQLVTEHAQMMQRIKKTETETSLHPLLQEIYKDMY

SMILES | Potency [1] | Potency [2] | Potency [3] | Potency [4] | Potency [5] | Potency [6] | Potency [7] | Potency [8] | Potency [9] | Potency [10] | Potency [11] | Potency [12] | Potency [13] | Potency [14] | Potency [15] | Potency [16] | Potency [17] | Potency [18] | Potency [19]
CC(C)=CCC1C(=O)N(c2ccccc2)N(c2ccccc2)C1=O | inactive | inactive | inactive | inactive | inactive | inactive | inactive | inactive | inactive | inactive | inactive | inactive |  |  |  |  |  |  | 
O=C1c2ccccc2C(=O)C1c1ccc(Br)cc1 | inactive | inactive | inactive | inactive | inactive | inactive | inactive | inactive | inactive | inactive |  | inactive | inactive | inactive | inactive | inactive |  |  | 
CCCCCCCCC(CCCCCC)C(=O)O (centres undefined) |  |  |  |  |  | inactive | inactive | 54.9 µM (active) | inactive | inactive | 49 µM (active) |  | inactive |  | inactive | inactive | inactive |  | 
CC(=O)c1cc2ccccc2s1 | inactive | inactive | inactive | inactive | inactive | inactive | inactive | inactive | inactive | inactive | inactive | inactive | inactive |  |  | inactive | inactive | inactive | inactive
COc1ccccc1N1CCN(CC(O)COc2cccc3ccccc23)CC1 (centres undefined) | 26.6 µM (active) | inactive | inactive | inactive | inactive | inactive | inactive | inactive | inactive |  | 23.9 µM (active) |  | 29.8 µM (active) | inactive |  | inactive |  | inactive | 
CC(CC1c2ccccc2CCc2ccccc21)CN(C)C (centres undefined) |  | inactive | inactive | inactive |  | inactive | inactive | inactive | inactive |  |  |  |  | inactive |  |  | inactive |  | inactive
CCOC(=O)[C@H](CCc1ccccc1)N[C@@H](C)C(=O)N(CC(=O)O)C1Cc2ccccc2C1 |  |  |  | inactive | inactive | inactive | inactive | inactive | inactive |  |  | inactive |  | inactive | inactive | inactive |  |  | 
FC(F)(F)c1ccccc1Cl | inactive | inactive | inactive | inactive | inactive | inactive | inactive | inactive | inactive |  |  | inactive | inactive | inactive | inactive | inactive | inactive | inactive | inactive
CCC(OCCCOC)OC(C)=O (centres undefined) | inactive | inactive | inactive | inactive | inactive | inactive | inactive | inactive | inactive |  |  | inactive | inactive | inactive |  | inactive |  | inactive | 
O=C1Cc2ccccc2N1c1c(Cl)cccc1Cl |  |  | inactive | inactive |  | inactive | inactive | inactive | inactive |  |  |  | inactive | inactive | inactive |  | inactive |  | inactive
Cc1ccc(C(C)(C)O)cc1 | inactive | inactive | inactive | inactive | inactive | inactive | inactive | inactive | inactive |  | inactive | inactive | inactive | inactive | inactive |  |  | inactive | 
CCCC(=O)C(=O)O | inactive | inactive | inactive | inactive | inactive | inactive | inactive | inactive | inactive |  |  | inactive | inactive | inactive |  |  |  | inactive | 
NC1[C@H]2CN(c3nc4c(cc3F)c(=O)c(C(=O)O)cn4-c3ccc(F)cc3F)C[C@@H]12 (some centres undefined) | inactive | inactive | inactive |  |  | inactive | inactive | inactive | inactive |  | inactive | inactive | inactive |  |  |  |  | 29.8 µM (active) | 
C[C@]12CC[C@@H]3c4ccc(O)cc4CC[C@H]3[C@@H]1CC[C@@H]2OC(=O)CCC1CCCC1 |  | inactive | inactive | 43.6 µM (active) and inactive | inactive | inactive | inactive | inactive | 43.3 µM (active) | 30.6 µM (active) |  |  | inactive | inactive | inactive | inactive | inactive | inactive | 
Cc1cc2c(OCC(CNC(C)(C)C)OC(=O)c3ccccc3)cccc2[nH]1 (centres undefined) | inactive | inactive | inactive | inactive | inactive | inactive | inactive | inactive | inactive |  | inactive | inactive | inactive | inactive | inactive | inactive |  |  | 
CC(C)Nc1cccnc1N1CCN(C(=O)c2cc3cc(NS(C)(=O)=O)ccc3[nH]2)CC1 | inactive | inactive | inactive | inactive | inactive | inactive | inactive | inactive | inactive |  | inactive | inactive | inactive |  | inactive | inactive |  |  | inactive
c1ccc2c(c1)CCc1ccccc1N2 | inactive | inactive | inactive | inactive | inactive | inactive | inactive | inactive | inactive |  | inactive |  | inactive | inactive | inactive |  |  | inactive | 
O=C(CCCN1CC=C(n2c(=O)[nH]c3ccccc32)CC1)c1ccc(F)cc1 |  | inactive | inactive | inactive | inactive | inactive | inactive | inactive | inactive |  | inactive | inactive |  | inactive |  |  |  | inactive | 
CCCCOc1ccc(OCCCN2CCOCC2)cc1 | inactive |  | inactive | inactive | inactive | inactive | inactive | inactive | inactive |  | inactive | inactive | inactive |  | inactive |  | inactive |  | inactive
